Test results: PubChem BioAssay (NCATS)
Records with an inconclusive call do not appear. Calls of active or inactive are those of the source. Calls follow the shape of the dose curve; as a rule, active = well fitted curve in the direction sought with a large enough effect; inconclusive = small, poorly fitted or top-dose-only effect, or another doubt; inactive = no such curve, though single readings can be large; an effect the other way counts as inactive or inconclusive.

Assays:
[1] = S16 Schwann cell viability assay (CellTiter-Glo assay) (AID 624031);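 also: cellular ATP luminescence as a viability measure; nearly all actives have a fitted effect of over 70% in size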
Method in brief: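 Native S16 Schwann cells (rat), serum-containing medium, overnight attachment then 24 h drug exposure at 37 °C/5% CO2. CellTiter-Glo ATP signal; normalized to cell-free and vehicle wells.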

AA1029 = experiment: qHTS profiling for inhibitors of Plasmodium falciparum proliferation (AID 504749); also: nearly all actives have a fitted effect of over 60% in size; also: potency is read from the fitted curve at half-maximal effect; conditions: P. falciparum in erythrocytes, SYBR Green DNA, 72 h; series mostly up to 28.7 µM
Method in brief: (§1)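 SYBR Green fluorescence (ex 485 nm, em 535 nm) reports parasite DNA after 72 h compound exposure of infected red cells at 0.3% parasitemia, 2.5% hematocrit; signal normalized to 0.29 uM artemisinin and vehicle wells.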

AS120 = experiment: as above; conditions: P. falciparum in erythrocytes, SYBR Green DNA, 72 h; series mostly up to 28.7 µM
Method in brief: as §1

ATS95 = experiment: as above; conditions: P. falciparum in erythrocytes, SYBR Green DNA, 72 h; series mostly up to 28.7 µM
Method in brief: as §1

CP194 = experiment: as above; conditions: P. falciparum in erythrocytes, SYBR Green DNA, 72 h; series mostly up to 28.7 µM
Method in brief: as §1

CP247 = experiment: as above; conditions: P. falciparum in erythrocytes, SYBR Green DNA, 72 h; series mostly up to 28.7 µM
Method in brief: as §1

CP260 = experiment: as above; conditions: P. falciparum in erythrocytes, SYBR Green DNA, 72 h; series mostly up to 28.7 µM
Method in brief: as §1

CP266 = experiment: as above; conditions: P. falciparum in erythrocytes, SYBR Green DNA, 72 h; series mostly up to 28.7 µM
Method in brief: as §1

CP297 = experiment: as above; conditions: P. falciparum in erythrocytes, SYBR Green DNA, 72 h; series mostly up to 28.7 µM
Method in brief: as §1

DFO2036 = experiment: as above; conditions: P. falciparum in erythrocytes, SYBR Green DNA, 72 h; series mostly up to 28.7 µM
Method in brief: as §1

DIV14 = experiment: as above; conditions: P. falciparum in erythrocytes, SYBR Green DNA, 72 h; series mostly up to 28.7 µM
Method in brief: as §1

Dd2 = experiment: as above; conditions: P. falciparum in erythrocytes, SYBR Green DNA, 72 h; series mostly up to 28.7 µM
Method in brief: as §1

GB4 = experiment: as above; conditions: P. falciparum in erythrocytes, SYBR Green DNA, 72 h; series mostly up to 28.7 µM
Method in brief: as §1

ICS = experiment: as above; conditions: P. falciparum in erythrocytes, SYBR Green DNA, 72 h; series mostly up to 28.7 µM
Method in brief: as §1

P93_24 = experiment: as above; conditions: P. falciparum in erythrocytes, SYBR Green DNA, 72 h; series mostly up to 28.7 µM
Method in brief: as §1

P94_40 = experiment: as above; conditions: P. falciparum in erythrocytes, SYBR Green DNA, 72 h; series mostly up to 28.7 µM
Method in brief: as §1

PAD = experiment: as above; conditions: P. falciparum in erythrocytes, SYBR Green DNA, 72 h; series mostly up to 28.7 µM
Method in brief: as §1

PC15 = experiment: as above; conditions: P. falciparum in erythrocytes, SYBR Green DNA, 72 h; series mostly up to 28.7 µM
Method in brief: as §1

SC27B = experiment: as above; conditions: P. falciparum in erythrocytes, SYBR Green DNA, 72 h; series mostly up to 28.7 µM
Method in brief: as §1

TAB165 = experiment: as above; conditions: P. falciparum in erythrocytes, SYBR Green DNA, 72 h; series mostly up to 28.7 µM
Method in brief: as §1

Measured: Potency

C=C1Nc2ccccc2C(=O)N1c1ccccc1C
inactive: all assays above

Cc1cc(C)cc(C(=O)OC2CC3CCC(C2)N3C)c1 (stereo unspecified)
active: DIV14 7570 nM
not listed: [1] | Dd2 | ICS | PAD | PC15
inactive: all other assays above

CC1(C)[C@@H](C=C(Cl)Cl)[C@@H]1C(=O)OCc1c(F)c(F)cc(F)c1F
not listed: CP297
inactive: all other assays above

OCC(O)[C@H]1O[C@@H]2O[C@H](C(Cl)(Cl)Cl)O[C@@H]2[C@H]1O (stereo partly specified)
inactive: all assays above

CN1C2CCC1C(C(=O)O)C(OC(=O)c1ccccc1)C2 (stereo unspecified)
inactive: all assays above

C=CC[N+]1(C)CCC23c4c5ccc(O)c4O[C@H]2C(=O)CC[C@@]3(O)C1C5 (stereo partly specified)
inactive: all assays above

[S]=[Sb][S][Sb]=[S]
inactive: all assays above

C[C@@H]1CC[C@H]2[C@@H](C)C(=O)O[C@@H]3OC4(C)CC[C@@H]1C32OO4 (stereo partly specified)
active: AA1029 11.2 nM | AS120 7.1 nM | ATS95 11.2 nM | CP194 16.9 nM | CP247 10 nM | CP260 10 nM | CP266 19 nM | CP297 15.1 nM | DFO2036 7.1 nM | DIV14 7.6 nM | Dd2 6.3 nM | GB4 6.7 nM | ICS 2.5 nM | P93_24 3.5 nM | P94_40 2.8 nM | PAD 7.1 nM | PC15 10 nM | SC27B 7.1 nM | TAB165 3.2 nM

CCOC(=O)/C=C(C)/C=C/CC(C)CCCC(C)C (stereo unspecified)
inactive: all assays above

CCCCCc1cc(O)c2c(c1)OC(C)(C)C1CC=C(C)CC21 (stereo unspecified)
active: AA1029 2820 nM | AS120 2240 nM | ATS95 3160 nM | CP194 5360 nM | CP247 5010 nM | CP260 1780 nM | CP266 12000 nM | DFO2036 3160 nM | DIV14 1510 nM | Dd2 2510 nM | GB4 1690 nM | ICS 891 nM | P93_24 2510 nM | P94_40 2510 nM | PAD 1780 nM | PC15 5010 nM | SC27B 2000 nM | TAB165 2000 nM

CCCCCC(O)C1C(=O)OC(C)C(O)\C=C/C=C\C=C/C=C\C=C(\C)C(O)C(O)C(O)CC(O)CC(O)CC(O)CC(O)CC1O (stereo unspecified)
inactive: all assays above

CC1(C)S[C@@H]2[C@H](N)C(=O)N2C1C(=O)O (stereo partly specified)
inactive: all assays above

C[C@]12C=CC(=O)C=C1CC[C@@H]1C2CC[C@]2(C)OC(=O)CCC12 (stereo partly specified)
inactive: all assays above

CCCN1CCCC2Cc3nc(N)ncc3CC21 (stereo unspecified)
inactive: all assays above

CC1OC(O[C@H]2C[C@@H](O)[C@]3(CO)[C@@H]4C(CC[C@]3(O)C2)[C@@]2(O)CC[C@H](C3=CC(=O)OC3)[C@@]2(C)C[C@H]4O)C(O)C(O)C1O (stereo partly specified)
not listed: PC15
inactive: all other assays above

OC[C@@H](O)[C@H]1O[C@@H]2OC(C(Cl)(Cl)Cl)O[C@H]2[C@H]1O (stereo partly specified)
inactive: all assays above

NC(Cc1ccc(Oc2cc(I)c(O)c(I)c2)c(I)c1)C(=O)O (stereo unspecified)
not listed: CP247 | DFO2036 | P94_40
inactive: all other assays above

C#CC1(O)C=CC2C3CCC4=CC(=O)CCC4C3CCC21CC (stereo unspecified)
inactive: [1] | AS120 | Dd2
active: CP247 6310 nM | DIV14 6750 nM | PC15 11200 nM

C[C@]12CCC3C(CCC4=C(Cl)C(=O)CC[C@@]43C)C1CCC2O (stereo partly specified)
inactive: all assays above

CCC(=O)OC1(c2ccccc2)CCN(C)CC1C (stereo unspecified)
inactive: [1] | CP266 | DIV14 | ICS | PAD | PC15
active: CP297 12000 nM | Dd2 5620 nM | GB4 7570 nM

C[C@]12CC[C@H]3[C@@H](CC[C@@]45O[C@@H]4C(=O)C(C#N)C[C@]35C)[C@@H]1CC[C@@H]2O (stereo partly specified)
inactive: [1] | CP247 | CP260 | CP266 | CP297 | DIV14 | Dd2 | P94_40 | PAD | PC15

O=C1CC2OCC=C3CN4CCC56c7ccccc7N1C5[C@H]2[C@H]3C[C@H]46 (stereo partly specified) (tested in a mixture with another compound)
inactive: [1] | ATS95 | CP247 | CP266 | CP297 | DFO2036 | P93_24 | P94_40 | PC15 | SC27B | TAB165

CCCC(C)C1(CC)C(=O)NC(=S)NC1=O (stereo unspecified)
inactive: all assays above

CC12CCC3C4CCC(=O)C(O)=C4CCC3C1CCC2OC(=O)CCC1CCCC1 (stereo unspecified)
not listed: Dd2 | ICS
inactive: all other assays above

COC(=O)C1C(OC(=O)c2ccccc2)CC2CCC1N2C (stereo unspecified)
inactive: all assays above
